Results on 15 compounds are retold here after PubChem BioAssay (Tox21).

Assay [1] is described as follows: qHTS assay for small molecules that induce genotoxicity in human embryonic kidney cells expressing luciferase-tagged ATAD5 (AID 651632). Note: nearly all actives have a fitted effect of over 15% in size. In outline:
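Luminescent reporter readout, HEK293T ATAD5-luc line: 16 hr drug exposure (37C, 5% CO2) followed by Amplite, 30 min RT.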
A general note: qHTS replaces the single test concentration by a dilution series.

Assay [2] can be described thus: qHTS assay for small molecule agonists of the p53 signaling pathway - cell viability (AID 651633; calls by dose curve;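 note: p53RE-bla HCT reporter cells with a stable beta-lactamase p53 reporter; series mostly up to about 83 µM; nearly all actives have a fitted effect of over 30% in size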). A digest of the protocol: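 p53RE-bla cells, seeded at 4,000 per well and rested 5 h at 37 C/5% CO2, received compounds in DMSO for 16 h at 37 C. CellTiter-Glo was then added, and luminescence was read after 30 min at room temperature to gauge cytotoxicity.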
Assay [3] is described as follows: qHTS assay for small molecules that induce genotoxicity in human embryonic kidney cells expressing luciferase-tagged ATAD5 - cell viability (AID 651634; calls by dose curve; note: nearly all actives have a fitted effect of over 25% in size). In outline:
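Viability read: CellTiter-Fluor fluorescence, 30 min at 37C. Cells: HEK293T, luciferase-tagged ATAD5. Exposure: 15.5 hr, 37C, 5% CO2, compound or DMSO vehicle.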

A short description of assay [4]: qHTS assay for small molecule disruptors of the mitochondrial membrane potential (AID 720635). Note: potency is the fitted concentration of half-maximal effect. In outline: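 HepG2 cells (2,000/well) attached overnight at 37C, then took compound for 1 hr at 37C, 5% CO2. Mito-MPS dye was added for 30 min; fluorescence was read at 490/535 nm (monomers) and 540/590 nm (aggregates).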
A short description of assay [5]: qHTS assay to test for compound auto fluorescence at 590 nm (red) in HepG2 cells (AID 720674). A digest of the protocol:
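Compound auto-fluorescence is scored relative to Rose Bengal sodium, measured at 540/590 nm in live HepG2 cultures after 1 hr compound contact (37 C, 5% CO2).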

Assay [6] can be described thus: qHTS assay to test for compound auto fluorescence at 535 nm (green) in HepG2 cells (AID 720675).
A short description of assay [7]: qHTS assay to test for compound auto fluorescence at 460 nm (blue) in HEK293 cells (AID 720678). A digest of the protocol: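 HEK293, 2,000 cells/well, 10% dialyzed FBS; attach 4-5 hr 37C; pin compound or DMSO; o/n 37C/5% CO2; fluorescence 405/460 nm; triamterene-equivalent units.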
Assay [8] is described as follows: qHTS assay to test for compound auto fluorescence at 590 nm (red) in HEK293 cells (AID 720679). In outline: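 Intensity at 540nm excitation and 590nm emission is reported as Rose Bengal sodium-equivalent autofluorescence. Measurements followed overnight exposure (37C, 5% CO2) of HEK293 cells, 2,000 per well, to 23 nL compound.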
Assay [9] in a line: qHTS assay to test for compound auto fluorescence at 535 nm (green) in HEK293 cells (AID 720680).
Assay [10] can be described thus: qHTS assay to test for compound auto fluorescence at 460 nm (blue) in HEK293 cell free culture (AID 720681). In outline: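 Test compounds were pinned into cell-free culture medium (DMEM with 10% FBS) and fluorescence was read directly at Ex/Em 405/460 nm. Signals were expressed as fluorescence equivalents of triamterene, with DMSO vehicle as control.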
Assay [11] in a line: qHTS assay to test for compound auto fluorescence at 590 nm (red) in HEK293 cell free culture (AID 720683). A digest of the protocol:
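Tox21 10K library compounds were pinned into cell-free DMEM with 10% FBS and fluorescence was read at excitation 540 nm. Activity is expressed as Rose Bengal sodium equivalency.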

A short description of assay [12]: qHTS assay to test for compound auto fluorescence at 590 nm (red) in HepG2 cell free culture (AID 720684). In outline:
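Red fluorescence (540 nm excitation, 590 nm emission) was measured after compound transfer into cell-free MEM supplemented with 10% FBS. Values are equivalencies against Rose Bengal sodium.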

Assay [13] is described as follows: qHTS assay to test for compound auto fluorescence at 460 nm (blue) in HepG2 cell free culture (AID 720685). A digest of the protocol: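 Compound (23 nL) or DMSO pinned into cell-free MEM with 10% FBS; blue fluorescence read at 405/460 nm excitation/emission, expressed as auto-fluorescence equivalency to triamterene.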
Assay [14] can be described thus: qHTS assay to test for compound auto fluorescence at 535 nm (green) in HepG2 cell free culture (AID 720686).
Assay [15] can be described thus: qHTS assay to test for compound auto fluorescence at 460 nm (blue) in HepG2 cells (AID 720687). In outline:
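Cells (2,000/well in MEM with 10% FBS) attached overnight at 37 C, then were exposed to compound or DMSO for 1 hr at 37 C, 5% CO2. Fluorescence read at Ex/Em 405/460 nm, expressed as triamterene-equivalent signal.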

Assay [16] is described as follows: qHTS assay for small molecule disruptors of the mitochondrial membrane potential - cell viability (AID 720634; calls by dose curve;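 note: human HepG2 liver cancer cells; series mostly up to about 83 µM; nearly all actives have a fitted effect of over 20% in size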). A digest of the protocol:
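HepG2, 1 hr compound, 37 C. ATP luminescence via CellTiter-Glo, 30 min RT, same well as m-MPI.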

Assay [17] in a line: qHTS assay to test for compound auto fluorescence at 535 nm (green) in HEK293 cell free culture (AID 720682). In outline: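 Measurement is a direct plate read of green fluorescence (485 nm in, 535 nm out) after compound addition to serum-supplemented DMEM lacking cells, with fluorescein used to express intensities.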
In assay [18] the target is Glucocorticoid receptor (Homo sapiens) (UniProt P04150). As to the kind of experiment: qHTS assay to identify small molecule agonists of the glucocorticoid receptor (GR) signaling pathway (AID 720691; active = well fitted activation curve with a large enough effect in the signal ratio in the repeat runs, not every such curve was filed as active; the % refers to the signal ratio). In outline:
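qHTS in GR-bla HeLa cells: 4 h settling at 37 C/5% CO2, 18 h compound incubation at 37 C, 2 h LiveBLAzer B/G FRET substrate at room temperature, fluorescence intensity measured.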

Assay [19] has the same target. In words: qHTS assay to identify small molecule antagonists of the glucocorticoid receptor (GR) signaling pathway (AID 720692; active = well fitted inhibition curve with a large enough effect in the signal ratio in the repeat runs, not every such curve was filed as active; the % refers to the signal ratio). A digest of the protocol:
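Inhibition of glucocorticoid signalling is measured in HeLa cells with a GRE-controlled beta-lactamase reporter; cells are co-treated with compound and 5 nM dexamethasone (final) for 18 h before FRET substrate readout.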

Records with an inconclusive call do not appear. Active and inactive are the calls of the source. Unless noted, calls come from the whole dose curve; as a rule, active = well fitted curve in the direction sought with a large enough effect in the repeat runs; inconclusive = weak or mixed curves; inactive = no such curve, though single readings can be large; an effect the other way counts as inactive or inconclusive.

Glucocorticoid receptor (Homo sapiens), sequence (P04150 whole entry, looked up): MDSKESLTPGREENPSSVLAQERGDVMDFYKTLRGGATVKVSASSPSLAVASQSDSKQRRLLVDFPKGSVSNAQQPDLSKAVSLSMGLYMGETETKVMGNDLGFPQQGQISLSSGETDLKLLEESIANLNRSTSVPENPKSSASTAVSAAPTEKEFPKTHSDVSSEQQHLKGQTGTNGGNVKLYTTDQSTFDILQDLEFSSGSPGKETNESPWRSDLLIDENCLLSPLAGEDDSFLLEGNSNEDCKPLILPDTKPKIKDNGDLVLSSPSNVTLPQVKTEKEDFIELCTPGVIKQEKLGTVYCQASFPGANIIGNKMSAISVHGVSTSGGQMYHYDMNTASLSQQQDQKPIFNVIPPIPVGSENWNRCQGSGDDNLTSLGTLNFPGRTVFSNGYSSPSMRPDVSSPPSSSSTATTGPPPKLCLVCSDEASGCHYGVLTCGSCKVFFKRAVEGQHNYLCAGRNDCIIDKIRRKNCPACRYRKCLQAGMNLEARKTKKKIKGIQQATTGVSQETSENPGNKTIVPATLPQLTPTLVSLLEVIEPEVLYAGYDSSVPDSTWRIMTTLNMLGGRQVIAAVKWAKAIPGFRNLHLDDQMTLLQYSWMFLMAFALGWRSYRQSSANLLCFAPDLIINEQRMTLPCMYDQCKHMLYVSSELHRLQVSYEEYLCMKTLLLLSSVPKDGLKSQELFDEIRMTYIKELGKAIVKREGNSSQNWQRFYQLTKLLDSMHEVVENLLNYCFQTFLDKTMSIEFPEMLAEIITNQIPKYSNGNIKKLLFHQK

On to `CC1(C(=O)Nc2ccc(O)c(Cl)c2Cl)CCCCC1`, for which the Potency entry in assay [1], in [2] and in [3] was “inactive” throughout. Moreover, the Potency in assay [4] was 7.7 µM (active). The compound was classed as inactive in [5], in [6], in assay [7], in assay [8], in assay [9] and in [10]. Besides, the outcome in assay [11], in assay [12], in assay [13], in assay [14] and in [15] was inactive.

In the case of `C[N+](C)=CCl`, the Potency entry in assay [1], in assay [2], in assay [3] and in [16] was “inactive” in each case. The outcome in [5], in assay [6], in assay [7], in assay [8], in [9] and in assay [10] was inactive. The result in [17], in [11], in assay [12], in assay [13], in assay [14] and in assay [15] was inactive. Moreover, the compound was classed as inactive in assay [18].

For `O=NN1CCCCC1`, the Potency entry in assay [1], in assay [2], in assay [3], in assay [16] and in [4] was “inactive” each time. In addition, the compound was called inactive in [5], in [6], in assay [7], in assay [8], in assay [9] and in assay [10]. In addition, the result in assay [17], in assay [11], in assay [12], in assay [14], in assay [15] and in [18] was inactive.

For `O=[N+]([O-])c1cccc(O)c1`, the Potency result in assay [1], in assay [2] and in assay [3] was “inactive” in each case. For the same compound, the Potency in assay [4] is 43.4 µM (active). Besides, the call in assay [5], in [6], in assay [7], in [8], in assay [9] and in assay [10] was inactive. Moreover, the call in [17], in assay [11], in assay [12], in assay [13], in [14] and in assay [15] was inactive.

Regarding `CS(=O)(=O)c1cc(C(F)(F)F)ccc1C(=O)c1cnoc1C1CC1`, the Potency entry in assay [1], in assay [2], in assay [3], in [16], in assay [4] and in [19] was “inactive” throughout. Moreover, the compound was classed as inactive in assay [5], in assay [6], in assay [8], in assay [9], in assay [10] and in assay [11]. The call in [12], in assay [13], in assay [14], in [15] and in assay [18] was inactive.

`CC1CCC(=O)O1` (stereo not given): the Potency entry in [1], in [2], in assay [3], in assay [16], in [4] and in assay [19] was “inactive” throughout. Further, the outcome in [5], in assay [6], in assay [7], in assay [8], in assay [9] and in [10] was inactive. Further, the compound was classed as inactive in assay [17], in assay [11], in assay [12], in [13], in assay [15] and in assay [18].

For the compound `O=C1CN=C(c2ccccc2)c2cc([N+](=O)[O-])ccc2N1`, the Potency result in [1], in [2], in [3], in assay [16], in assay [4] and in [19] was “inactive” each time. In addition, the compound was classed as inactive in assay [5], in assay [6], in assay [8], in [9], in assay [10] and in assay [11]. Also, the outcome in assay [12], in [13], in [14], in assay [15] and in [18] was inactive.

In the case of `O=C1OC(c2ccc(O)c(S(=O)(=O)O)c2)(c2ccc(O)c(S(=O)(=O)O)c2)c2c(Br)c(Br)c(Br)c(Br)c21`, the Potency entry in [1], in [2], in assay [3] and in assay [16] was “inactive” each time. For the same compound, the result in assay [5], in [6], in assay [7], in [8], in assay [10] and in assay [17] was inactive. Besides, the compound was classed as inactive in [11], in [12], in [13], in [14], in [15] and in [18].

As for `CN(N=O)C(N)=O`, the Potency result in assay [1], in [2], in [3], in assay [16] and in assay [19] was “inactive” throughout. Also, the outcome in [5], in assay [6], in assay [7], in assay [8], in [9] and in assay [10] was inactive. Further, the result in assay [17], in assay [11], in assay [12], in assay [15] and in [18] was inactive.

Regarding `ClC(Cl)(Cl)C(Cl)(Cl)Cl`, the Potency result in assay [1], in assay [2], in assay [3], in assay [16], in [4] and in assay [19] was “inactive” each time. Further, the outcome in assay [5], in assay [6], in assay [7], in assay [8], in [9] and in assay [10] was inactive. The outcome in assay [17], in [11], in assay [12], in [13], in [14] and in [15] was inactive. In assay [18], the outcome was inactive.

With `ClC(Cl)Br`, the Potency result in assay [1], in assay [2], in [3], in assay [16] and in assay [4] was “inactive” throughout. The call in assay [5], in assay [6], in assay [7], in assay [8], in [9] and in [10] was inactive. In addition, the result in [11], in assay [12], in [13], in [15] and in assay [18] was inactive.

Take `Nc1cc2c3c(c1)C(c1ccccc1)=N[C@@H](NC(=O)c1cccnc1)C(=O)N3CC2`: the Potency result in assay [1], in assay [2], in assay [3], in assay [16] and in assay [19] was “inactive” each time. Also, the compound was classed as inactive in assay [5], in assay [6], in [8], in assay [10], in [17] and in [11]. Besides, the compound was called inactive in [12], in assay [13], in assay [15] and in assay [18].

With `COC(=O)C1=CCCN(C)C1`, the Potency entry in [1], in assay [2], in [3], in assay [16], in [4] and in assay [19] was “inactive” in each case. Moreover, the compound was called inactive in assay [5], in [6], in [7], in assay [8], in assay [9] and in assay [10]. Further, the compound was called inactive in [17], in assay [11], in assay [12], in assay [13], in assay [14] and in [15]. Moreover, the compound was classed as inactive in [18].

`Oc1c(Cl)cccc1Cl`: the Potency result in assay [1], in [2], in [3], in [16] and in [4] was “inactive” throughout. Further, the compound was classed as inactive in [5], in assay [6], in [7], in assay [8], in [9] and in assay [10]. In addition, the call in assay [17], in assay [11], in assay [12], in assay [14] and in assay [15] was inactive.

Take `OCCSCSCCO`: the Potency result in [1], in assay [2], in assay [3], in [16] and in [4] was “inactive” throughout. Besides, the result in assay [5], in [6], in assay [8], in [9], in [10] and in assay [17] was inactive. The call in [11], in [12], in assay [13], in assay [14] and in assay [15] was inactive.
